# Records with an inconclusive call do not appear. Calls of active or inactive are those of the source. The calls were made as follows: active = hit-call score of the fitted dose curve at least 0.9, where 1 is the maximum; inconclusive = response in the unintended direction; inactive = score below 0.9.
# Columns and labels:
# [1] = target: Protein deacetylase HDAC6 (Homo sapiens) (UniProt Q9UBN7); test: NVS_ENZ_hHDAC6: NovaScreen (NVS) Enzymatic Assay for human Histone Deacetylase 6 (HDAC6) (AID 2283164)
# Procedure, shortened: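 Recombinant human HDAC6 with fluorescent substrate, 1 h; product separated from substrate by electrophoretic mobility shift. Primary screen in duplicate at 25 uM; actives retested singly in concentration-response up to 50 uM, fitted relative to DMSO.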
# [2] = target: human Tyrosine Protein Kinase Receptor Tie-2 (Tie2), TEK (gene 7010) (UniProt Q02763); test: NVS_ENZ_hTie2: NovaScreen (NVS) Enzymatic Assay for human Tyrosine Protein Kinase Receptor Tie-2 (Tie2) (AID 2283225)
# Procedure, shortened: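 Recombinant human Tie2 kinase activity was read cell-free by fluorescence with electrophoretic mobility shift, 1 hour after dosing. The screen used 25 uM in duplicate, then concentration-response up to 50 uM. Signal loss was scored against DMSO.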
# [3] = target: rat Monoamine Oxidase, MAO-B, Central (MAOBC), Maob (gene 25750) (UniProt P19643); test: NVS_ENZ_rMAOBC: NovaScreen (NVS) Enzymatic Assay for rat Monoamine Oxidase, MAO-B, Central (MAOBC) (AID 2283238)
# Procedure, shortened: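 MAO-B activity in rat brain tissue preparation, cell-free, measured radiometrically by scintillation counting 1.17 h after dosing. Screened in duplicate at 25 uM; actives then in concentration-response up to 50 uM. Loss of signal versus DMSO scored.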
# [4] = target: bovine Gamma-Aminobutyric Acid Type A Receptor BDZ, alpha 1 site (GABARa1), GABRA1 (gene 780973) (UniProt P08219); test: NVS_LGIC_bGABARa1: NovaScreen (NVS) Ligand-Gated Ion Channel Assay for bovine Gamma-Aminobutyric Acid Type A Receptor BDZ, alpha 1 site (GABARa1) (AID 2283321)
# Procedure, shortened: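 Radioligand competition binding on bovine cortical membranes, 0.75 h, filter-based scintillation counting. Primary single concentration 25 uM in duplicate; actives rerun in concentration-response to 50 uM max. Loss of signal fitted versus DMSO.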
# [5] = target: human Fibroblast Growth Factor Receptor 1 (FGFR1), FGFR1 (gene 2260) (UniProt P11362); test: NVS_ENZ_hFGFR1: NovaScreen (NVS) Enzymatic Assay for human Fibroblast Growth Factor Receptor 1 (FGFR1) (AID 2283159)
# Procedure, shortened: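 Cell-free recombinant kinase with fluorescent substrate, product separated by electrophoretic mobility shift; read 1 hour after dosing, loss of signal relative to DMSO. Initial screen in duplicate at 25 uM, actives followed in concentration series.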
# [6] = target: human Mitogen-Activated Protein Kinase 1 (MAPK 1), MAPK1 (gene 5594) (UniProt P28482); test: NVS_ENZ_hMAPK1: NovaScreen (NVS) Enzymatic Assay for human Mitogen-Activated Protein Kinase 1 (MAPK 1) (AID 2283175)
# Procedure, shortened: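 Cell-free recombinant human MAPK1 enzymatic assay, fluorescence/electrophoretic mobility shift read at 1 h; loss of signal vs DMSO. Primary screen in duplicate at 25 uM; actives (e.g. ≥30% inhibition) run as concentration-response up to 50 uM.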
# [7] = target: human p21 Activated Kinase 4 (PAK4), PAK4 (gene 10298) (UniProt O96013); test: NVS_ENZ_hPAK4: NovaScreen (NVS) Enzymatic Assay for human p21 Activated Kinase 4 (PAK4) (AID 2283189)
# Procedure, shortened: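 Cell-free recombinant human PAK4 activity assay; fluorescent substrate and product separated by electrophoretic mobility shift, read 1 h after dosing. Initially tested in duplicate at 25 uM, relative to DMSO baseline.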
# [8] = target: human Phosphatase and Tensin Homolog (PTEN), PTEN (gene 5728) (UniProt P60484); test: NVS_ENZ_hPTEN: NovaScreen (NVS) Enzymatic Assay for human Phosphatase and Tensin Homolog (PTEN) (AID 2283203)
# Procedure, shortened: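 Cell-free recombinant human PTEN with fluorescent substrate; product separated by electrophoretic mobility shift and read by fluorescence 1 h after dosing. Primary screen in duplicate at 25 uM, actives followed in concentration series versus DMSO.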
# [9] = read-out: xenobiotic metabolism (CYP2C9), CYP2C9 (gene 1559); test: CLD_CYP2C9_6hr: CellzDirect (CLD) Gene Expression Assay for xenobiotic metabolism (CYP2C9) at 6 hours (AID 2283664)
# Procedure, shortened: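 Primary human hepatocytes dosed daily with test chemicals at multiple concentrations; harvested at 6 h. CYP2C9 mRNA induction measured by qNPA chemiluminescence. Gain of signal fitted against 0.2% DMSO vehicle; cytotoxicity annotated from phase-contrast morphology.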
# [10] = target: human MET Proto-Oncogene, Receptor Tyrosine Kinase (MET), MET (gene 4233) (UniProt P08581); test: NVS_ENZ_hMet: NovaScreen (NVS) Enzymatic Assay for human MET Proto-Oncogene, Receptor Tyrosine Kinase (MET) (AID 2283180)
# Procedure, shortened: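 Cell-free MET kinase assay using recombinant protein and fluorescent substrate, with mobility-shift separation; read 1 h after dosing. Primary duplicate at 25 uM; actives in singleton concentration-response to 50 uM maximum. Signal loss versus DMSO.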
# [11] = target: human Protein Tyrosine Phosphatase Non-receptor Type 2 (PTPN2), PTPN2 (gene 5771) (UniProt P17706); test: NVS_ENZ_hPTPN2: NovaScreen (NVS) Enzymatic Assay for human Protein Tyrosine Phosphatase Non-receptor Type 2 (PTPN2) (AID 2283207)
# Procedure, shortened: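 Cell-free recombinant enzyme with fluorescent substrate, product separated by electrophoretic mobility shift; read 1 h after dosing. Primary screen single concentration (25 uM) in duplicate; actives followed in concentration series; loss of signal versus DMSO.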
# [12] = target: rat Gamma-Aminobutyric Acid Type A Receptor BDZ, alpha 6 site (GABARa6), Gabra6 (gene 29708) (UniProt P30191); test: NVS_LGIC_rGABARa6: NovaScreen (NVS) Ligand-Gated Ion Channel Assay for rat Gamma-Aminobutyric Acid Type A Receptor BDZ, alpha 6 site (GABARa6) (AID 2283339)
# Procedure, shortened: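 Rat cerebellar membranes; radioligand binding, filtration and scintillation counting, read 1 h after dosing. Single-concentration duplicate screen at 25 uM, then concentration-response up to 50 uM for actives; loss of signal fitted versus DMSO baseline.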
# [13] = target: rat Acetylcholinesterase (AChE), Ache (gene 83817) (UniProt P37136); test: NVS_ENZ_rAChE: NovaScreen (NVS) Enzymatic Assay for rat Acetylcholinesterase (AChE) (AID 2283233)
# Procedure, shortened: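 Rat brain membrane acetylcholinesterase activity measured colorimetrically 0.33 h after compound addition, loss of signal relative to DMSO. Primary screen in duplicate at 25 uM; actives re-run as concentration-response with 50 uM top concentration.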
# [14] = target: human Neonicotinoid receptor (NNR), CHRNA2 (gene 1135) (UniProt Q15822); test: NVS_LGIC_hNNR_NBungSens: NovaScreen (NVS) Ligand-Gated Ion Channel Assay for human Neonicotinoid receptor (NNR) (AID 2283313)
# Procedure, shortened: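 Radioligand displacement on human neuroblastoma membranes, 2 h, filter-based scintillation counting. Primary screen in duplicate at 25 uM; chemicals passing threshold (e.g. 30% inhibition) run singleton concentration-response to 50 uM; loss of binding fitted versus DMSO.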
# [15] = target: human Raf-1 Proto-Oncogene, serine/threonine Kinase (RAF1), RAF1 (gene 5894) (UniProt P04049); test: NVS_ENZ_hRAF1: NovaScreen (NVS) Enzymatic Assay for human Raf-1 Proto-Oncogene, serine/threonine Kinase (RAF1) (AID 2283216)
# Procedure, shortened: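 Cell-free recombinant kinase with specific fluorescent substrate, product separated by electrophoretic mobility shift; read 1 h after dosing. Primary screen at 25 uM in duplicate; hits then run in concentration-response up to 50 uM, fitted as loss of signal versus DMSO.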
# Chain of human Tyrosine Protein Kinase Receptor Tie-2 (Tie2), TEK (gene 7010) (Q02763 whole entry, looked up): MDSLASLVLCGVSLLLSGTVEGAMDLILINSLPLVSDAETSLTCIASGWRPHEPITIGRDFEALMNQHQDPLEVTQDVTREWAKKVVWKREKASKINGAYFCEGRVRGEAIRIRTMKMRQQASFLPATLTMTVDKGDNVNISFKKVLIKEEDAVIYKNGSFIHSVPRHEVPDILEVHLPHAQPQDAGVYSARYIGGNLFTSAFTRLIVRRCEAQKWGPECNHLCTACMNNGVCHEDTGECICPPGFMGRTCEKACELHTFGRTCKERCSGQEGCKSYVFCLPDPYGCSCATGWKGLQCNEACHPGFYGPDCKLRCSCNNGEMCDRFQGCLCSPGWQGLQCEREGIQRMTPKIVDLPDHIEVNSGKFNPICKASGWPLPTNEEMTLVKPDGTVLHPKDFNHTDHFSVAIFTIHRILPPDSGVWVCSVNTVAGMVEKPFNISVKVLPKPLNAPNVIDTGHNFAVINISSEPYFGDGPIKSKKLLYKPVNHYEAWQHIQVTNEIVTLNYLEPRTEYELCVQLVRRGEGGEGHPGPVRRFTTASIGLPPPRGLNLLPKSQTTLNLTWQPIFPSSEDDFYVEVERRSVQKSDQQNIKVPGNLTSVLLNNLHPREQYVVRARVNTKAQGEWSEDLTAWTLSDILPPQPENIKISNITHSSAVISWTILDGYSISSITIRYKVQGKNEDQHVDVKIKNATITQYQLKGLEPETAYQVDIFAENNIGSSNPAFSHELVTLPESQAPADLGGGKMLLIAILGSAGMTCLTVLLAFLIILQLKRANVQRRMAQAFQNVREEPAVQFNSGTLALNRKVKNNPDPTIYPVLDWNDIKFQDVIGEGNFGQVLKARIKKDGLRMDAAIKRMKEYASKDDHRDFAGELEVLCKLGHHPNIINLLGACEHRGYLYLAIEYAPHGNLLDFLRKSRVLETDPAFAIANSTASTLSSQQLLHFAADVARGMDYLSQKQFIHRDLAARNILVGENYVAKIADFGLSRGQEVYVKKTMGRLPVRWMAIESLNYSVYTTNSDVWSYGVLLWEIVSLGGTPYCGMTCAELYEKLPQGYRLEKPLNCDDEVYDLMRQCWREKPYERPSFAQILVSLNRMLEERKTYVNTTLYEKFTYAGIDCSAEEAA
# Chain of human Fibroblast Growth Factor Receptor 1 (FGFR1), FGFR1 (gene 2260) (P11362 whole entry, looked up): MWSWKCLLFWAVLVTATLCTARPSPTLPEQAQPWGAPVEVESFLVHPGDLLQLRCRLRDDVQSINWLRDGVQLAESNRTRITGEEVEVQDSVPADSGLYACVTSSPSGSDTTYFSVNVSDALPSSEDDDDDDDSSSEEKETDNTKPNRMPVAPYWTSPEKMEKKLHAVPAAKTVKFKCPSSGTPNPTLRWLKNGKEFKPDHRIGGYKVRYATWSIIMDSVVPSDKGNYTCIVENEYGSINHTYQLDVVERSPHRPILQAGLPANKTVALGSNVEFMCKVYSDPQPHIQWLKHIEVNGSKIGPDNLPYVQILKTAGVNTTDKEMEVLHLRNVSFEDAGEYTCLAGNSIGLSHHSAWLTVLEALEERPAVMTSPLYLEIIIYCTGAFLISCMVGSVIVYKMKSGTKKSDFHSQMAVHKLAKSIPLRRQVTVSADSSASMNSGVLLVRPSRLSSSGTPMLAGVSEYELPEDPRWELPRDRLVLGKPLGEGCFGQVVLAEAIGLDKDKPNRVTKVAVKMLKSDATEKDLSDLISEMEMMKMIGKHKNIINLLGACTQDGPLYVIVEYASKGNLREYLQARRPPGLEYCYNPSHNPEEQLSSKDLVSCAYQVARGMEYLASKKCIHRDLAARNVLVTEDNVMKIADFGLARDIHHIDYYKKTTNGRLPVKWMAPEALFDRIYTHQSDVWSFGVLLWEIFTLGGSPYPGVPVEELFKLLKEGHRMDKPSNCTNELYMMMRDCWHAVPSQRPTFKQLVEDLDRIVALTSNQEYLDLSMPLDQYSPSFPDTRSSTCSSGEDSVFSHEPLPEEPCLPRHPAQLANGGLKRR
# Chain of Protein deacetylase HDAC6 (Homo sapiens) (Q9UBN7 whole entry, looked up): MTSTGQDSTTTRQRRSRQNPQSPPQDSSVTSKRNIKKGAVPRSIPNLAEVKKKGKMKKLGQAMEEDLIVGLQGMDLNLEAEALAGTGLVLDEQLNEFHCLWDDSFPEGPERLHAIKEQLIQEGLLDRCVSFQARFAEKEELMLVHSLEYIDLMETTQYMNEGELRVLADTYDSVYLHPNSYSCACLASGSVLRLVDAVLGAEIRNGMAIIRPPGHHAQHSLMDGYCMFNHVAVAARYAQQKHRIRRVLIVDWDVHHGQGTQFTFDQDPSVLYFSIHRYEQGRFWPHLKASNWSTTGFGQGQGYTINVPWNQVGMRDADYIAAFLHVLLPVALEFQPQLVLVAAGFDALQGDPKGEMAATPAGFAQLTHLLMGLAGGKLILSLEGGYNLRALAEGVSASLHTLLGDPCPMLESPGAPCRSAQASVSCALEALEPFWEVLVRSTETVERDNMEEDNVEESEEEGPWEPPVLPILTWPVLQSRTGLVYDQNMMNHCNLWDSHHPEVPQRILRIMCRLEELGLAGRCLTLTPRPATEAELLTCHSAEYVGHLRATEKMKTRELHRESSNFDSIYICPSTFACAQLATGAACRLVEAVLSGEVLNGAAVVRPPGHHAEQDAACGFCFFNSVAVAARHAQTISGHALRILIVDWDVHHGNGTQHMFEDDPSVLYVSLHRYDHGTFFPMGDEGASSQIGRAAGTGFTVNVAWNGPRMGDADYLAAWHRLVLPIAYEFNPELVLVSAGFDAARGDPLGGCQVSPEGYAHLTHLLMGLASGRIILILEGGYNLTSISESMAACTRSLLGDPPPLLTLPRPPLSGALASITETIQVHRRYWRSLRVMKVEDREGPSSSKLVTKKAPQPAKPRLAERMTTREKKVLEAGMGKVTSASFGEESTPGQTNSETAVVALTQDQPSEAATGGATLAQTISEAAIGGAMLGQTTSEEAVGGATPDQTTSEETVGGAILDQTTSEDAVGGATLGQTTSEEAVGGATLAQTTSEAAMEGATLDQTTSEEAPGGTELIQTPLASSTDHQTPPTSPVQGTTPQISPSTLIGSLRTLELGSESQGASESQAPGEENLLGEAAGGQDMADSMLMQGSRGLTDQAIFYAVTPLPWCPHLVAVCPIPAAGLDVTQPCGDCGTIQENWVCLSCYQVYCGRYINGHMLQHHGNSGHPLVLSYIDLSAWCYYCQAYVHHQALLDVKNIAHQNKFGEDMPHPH
# Chain of human p21 Activated Kinase 4 (PAK4), PAK4 (gene 10298) (O96013 whole entry, looked up): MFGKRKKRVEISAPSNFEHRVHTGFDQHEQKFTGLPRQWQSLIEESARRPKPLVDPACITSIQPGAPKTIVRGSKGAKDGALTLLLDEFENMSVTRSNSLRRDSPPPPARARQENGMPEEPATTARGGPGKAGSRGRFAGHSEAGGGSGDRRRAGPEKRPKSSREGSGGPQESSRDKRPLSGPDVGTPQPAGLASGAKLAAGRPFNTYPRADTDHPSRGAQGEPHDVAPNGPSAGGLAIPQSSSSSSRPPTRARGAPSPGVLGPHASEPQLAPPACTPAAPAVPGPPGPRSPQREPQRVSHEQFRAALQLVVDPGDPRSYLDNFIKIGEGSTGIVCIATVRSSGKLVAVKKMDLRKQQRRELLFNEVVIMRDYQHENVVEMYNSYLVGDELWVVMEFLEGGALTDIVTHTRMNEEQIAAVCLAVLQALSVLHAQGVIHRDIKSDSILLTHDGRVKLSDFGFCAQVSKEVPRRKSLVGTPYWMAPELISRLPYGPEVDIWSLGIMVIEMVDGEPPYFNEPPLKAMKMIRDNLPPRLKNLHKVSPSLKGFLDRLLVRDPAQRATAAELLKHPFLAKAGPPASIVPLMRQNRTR
# Chain of bovine Gamma-Aminobutyric Acid Type A Receptor BDZ, alpha 1 site (GABARa1), GABRA1 (gene 780973) (P08219 whole entry, looked up): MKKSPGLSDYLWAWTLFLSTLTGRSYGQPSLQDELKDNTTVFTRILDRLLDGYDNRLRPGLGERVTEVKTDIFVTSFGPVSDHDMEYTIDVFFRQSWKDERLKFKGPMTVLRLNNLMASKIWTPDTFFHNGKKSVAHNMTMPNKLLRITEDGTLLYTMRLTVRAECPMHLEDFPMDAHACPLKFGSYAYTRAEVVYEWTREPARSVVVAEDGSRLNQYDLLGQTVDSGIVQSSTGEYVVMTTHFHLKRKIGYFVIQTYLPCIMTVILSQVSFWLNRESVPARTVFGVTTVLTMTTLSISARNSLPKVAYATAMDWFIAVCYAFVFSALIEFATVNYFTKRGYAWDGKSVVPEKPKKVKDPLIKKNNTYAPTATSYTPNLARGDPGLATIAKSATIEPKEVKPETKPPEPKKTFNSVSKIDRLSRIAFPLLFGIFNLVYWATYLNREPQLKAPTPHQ
# Chain of human Mitogen-Activated Protein Kinase 1 (MAPK 1), MAPK1 (gene 5594) (P28482 whole entry, looked up): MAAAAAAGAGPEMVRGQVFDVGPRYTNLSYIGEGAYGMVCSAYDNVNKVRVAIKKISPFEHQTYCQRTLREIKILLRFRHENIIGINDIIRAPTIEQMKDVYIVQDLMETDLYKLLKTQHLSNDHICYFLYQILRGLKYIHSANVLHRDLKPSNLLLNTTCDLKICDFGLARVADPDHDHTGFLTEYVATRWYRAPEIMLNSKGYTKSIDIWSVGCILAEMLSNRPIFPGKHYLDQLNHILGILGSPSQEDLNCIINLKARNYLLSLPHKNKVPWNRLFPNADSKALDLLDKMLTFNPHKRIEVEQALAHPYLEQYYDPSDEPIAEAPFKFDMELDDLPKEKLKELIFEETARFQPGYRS
# Chain of human Phosphatase and Tensin Homolog (PTEN), PTEN (gene 5728) (P60484 whole entry, looked up): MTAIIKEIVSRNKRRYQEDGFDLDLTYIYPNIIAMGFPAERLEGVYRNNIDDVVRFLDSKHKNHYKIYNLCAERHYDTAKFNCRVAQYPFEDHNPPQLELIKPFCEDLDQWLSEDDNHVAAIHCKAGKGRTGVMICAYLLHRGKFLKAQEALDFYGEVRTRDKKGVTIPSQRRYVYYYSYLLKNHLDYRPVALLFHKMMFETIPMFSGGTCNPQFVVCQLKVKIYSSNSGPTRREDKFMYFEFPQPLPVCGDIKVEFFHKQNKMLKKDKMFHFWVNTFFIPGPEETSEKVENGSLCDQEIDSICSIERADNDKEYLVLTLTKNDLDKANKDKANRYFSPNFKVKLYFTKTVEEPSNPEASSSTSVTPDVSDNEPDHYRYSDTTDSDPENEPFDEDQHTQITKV
smiles,measurement,setting,value
C#C[C@]1(O)CC[C@H]2[C@@H]3CCC4=CC(=O)CC[C@@H]4[C@H]3CC[C@@]21C,outcome,[1],inactive
same,outcome,[2],inactive
same,outcome,[3],inactive
same,AC50,[4],1.27 µM (active)
COCCO,outcome,[5],inactive
same,outcome,[6],inactive
same,outcome,[7],inactive
same,outcome,[8],inactive
same,outcome,[9],inactive
CCCC(CCC)C(=O)O,outcome,[5],inactive
same,outcome,[1],inactive
same,outcome,[10],inactive
same,outcome,[7],inactive
same,outcome,[8],inactive
same,outcome,[11],inactive
same,outcome,[2],inactive
same,outcome,[12],inactive
CCCCC(CC)COC(=O)CCCCC(=O)OCc1ccccc1 (stereo not drawn),outcome,[5],inactive
same,outcome,[2],inactive
CC(CO)OC(C)CO (stereo not drawn) (tested in a mixture with another compound),outcome,[1],inactive
same,outcome,[2],inactive
CCCCCCCC=O,outcome,[5],inactive
same,outcome,[6],inactive
same,outcome,[13],inactive
CN(C)CCCN1c2ccccc2Sc2ccc(Cl)cc21,outcome,[5],inactive
same,AC50,[14],35.7 µM (active)
same,outcome,[4],inactive
COc1ccc2sc(C(=O)Nc3nnn[nH]3)c(OC(C)C)c2c1,outcome,[5],inactive
same,outcome,[7],inactive
same,AC50,[15],25 µM (active)
same,outcome,[2],inactive
CCCCCCC(=O)O,outcome,[5],inactive
same,outcome,[1],inactive
